The values below come from PubChem BioAssay (EPA / NIEHS).

Some structures have more than one record in an assay (separate samples or runs), and their calls can disagree. Active and inactive are the calls of the source. How the source made its calls: active means hit-call score of the fitted dose curve at least 0.9, where 1 is the maximum; inactive means score below 0.9.

Read-out in the experiment: Collagen III, COL3A1 (gene 1281)
Kind of experiment: BSK_hDFCGF_CollagenIII: BioMAP Diversity Plus: hDFCGF Assay for Collagen III Biomarker Activity (AID 2283056). The following applies: primary human foreskin fibroblasts; actives raise or lower the signal. As to the method: BSK_hDFCGF is a cell-based, multiplexed-readout assay that uses foreskin fibroblast, a human skin primary cell, with measurements taken at 24 hours after chemical dosing in a 96-well plate.BSK_hDFCGF_CollagenIII is an assay component measured in the BSK_hDFCGF assay. It measures Collagen antibody related to regulation of gene expression using ELISA technology.Data from the assay component BSK_hDFCGF_CollagenIII was analyzed into 1 assay endpoint. This assay endpoint, BSK_hDFCGF_CollagenIII, was analyzed with bidirectional fitting relative to DMSO as the negative control and baseline of activity. Using a type of binding reporter, gain or loss-of-signal activity can be used to understand changes in the signaling as they relate to the gene COL3A1. Furthermore, this assay endpoint can be referred to as a primary readout, because this assay has produced multiple assay endpoints where this one serves a signaling function. To generalize the intended target to other relatable targets, this assay endpoint is annotated to the cell adhesion molecules intended target family, where the subfamily is collagen.
The levels of cell surface (or secreted, indicated by the prefix "s") biomarker endpoints were measured by ELISA. Overt cytotoxicity to cells in confluent adherent cultures (all systems other than the BT system) was assessed by measuring total protein levels using sulforhodamine B (SRB) staining in parallel cultures at the time of biomarker measurements, indicated as SRB endpoints. For proliferation assays for adherent cell types, individual cell types are cultured at sub-confluence and relative cell numbers quantified by SRB staining at time points optimized for each system (48 h: 3C and CASM3C systems; 72 h: BT and HDF3CGF systems; 96 h: SAg system). SRB was performed by staining cells with 0.1% SRB after fixation with 10% TCA and reading wells at 560 nm.Viability and proliferation of PBMC (T cells) was quantified by Alamar Blue reduction for the SAg and BT systems. For PBMC viability (referred to as PBMC Cytotoxicity within the assay endpoint names), cells were plated (75,000/well in a 96-well plate) and then chemical samples added for 1 h before addition of activators, SEB and TSST-1 (20 ng/mL final concentration each). Cells were incubated for 90 h. Then, Alamar Blue (20 uL/well) (Invitrogen, Cat DAL1100) was added for 6 h, and the plates were read with a fluorescence microplate reader at 546/580 nm (excitation/emission). For PBMC proliferation, cells were plated and activated as above but incubated for only 16 h prior to addition of Alamar Blue. Plates were read after 6 h.
In the case of `CC(C)CCCCCCOC(=O)C1CCCCC1C(=O)OCCCCCCC(C)C` (stereo unspecified), the result was inactive. Still for that read-out and setting: the entry for `CCCCCCOC(=O)CC(CC(=O)OCCCCCC)(OC(=O)CCC)C(=O)OCCCCCC` is “inactive”; for `NC(=O)N1c2ccccc2C=Cc2ccccc21` it is “inactive”; for `C[Si](C)(C)C(F)(F)C(F)(F)C(F)(F)F` it is “inactive”. Consider `CCn1nc(C)c2c1C(=O)NCC(c1ccc(O)cc1)=N2`, for which the result was inactive. Take `OCc1c[nH]c2ccccc12`: the result was inactive.

What is called AC50 is the midpoint of the concentration-response curve, whichever way the signal moves. As for `CCc1ccc(O)c(C(C)(C)C)c1`, the AC50 is 20 µM (active). For the molecule `c1ccc2cc3ccccc3cc2c1`, the outcome was inactive.

`O=C(O)[C@H](O)[C@@H](O)C(=O)O`: the outcome was inactive.

Regarding `CC(C)CC(C)O` (stereo unspecified), the outcome was inactive. Consider `CCCCCCCCCCCCCCCCOS(=O)(=O)O`, for which the AC50 is 18.3 µM (active). For the molecule `O=C1CN(N=Cc2ccc([N+](=O)[O-])o2)C(=O)N1`, the result was inactive. For the molecule `O=C(O)c1cccc(C(=O)O)c1`, the result was inactive.

Turning to `COCc1nnc(-c2ccc[n+]([O-])c2)n1-c1c(Cl)c(Cl)cc2[nH]c(=O)c(=O)[nH]c12`, the result was inactive. `CC(C)C(=O)Nc1ccc([N+](=O)[O-])c(C(F)(F)F)c1`: the AC50 was 31.7 µM (active). Take `NCC(F)(F)C(F)(F)C(F)(F)C(F)(F)F`: the result was inactive. For the molecule `CCCCCCCCN(C)C`, the result was inactive. The same measure, in the same setting: the entry for `OC[C@H]1O[C@@H]2O[C@H]3[C@H](O)[C@@H](O)[C@@H](O[C@H]4[C@H](O)[C@@H](O)[C@@H](O[C@H]5[C@H](O)[C@@H](O)[C@@H](O[C@H]6[C@H](O)[C@@H](O)[C@@H](O[C@H]7[C@H](O)[C@@H](O)[C@@H](O[C@H]1[C@H](O)[C@H]2O)O[C@@H]7CO)O[C@@H]6CO)O[C@@H]5CO)O[C@@H]4CO)O[C@@H]3CO` is “inactive”. Regarding `C=CCc1cc(S(=O)(=O)c2ccc(O)c(CC=C)c2)ccc1O`, the half-maximal activity concentration (AC50) is 6.52 µM (active). In the case of `S=P(N1CC1)(N1CC1)N1CC1`, the result was inactive. The same measure, in the same setting: the entry for `CC(=O)c1ccccc1` is “inactive”; for `O=c1[nH]cnc2c1ncn2[C@H]1CC[C@@H](CO)O1` it is “inactive”. `CCN(CC)C(=S)SSC(=S)N(CC)CC`: the AC50 is 4.78 µM (active).

With `CC[C@H](C)C(=O)O[C@H]1C[C@H](O)C=C2C=C[C@H](C)[C@H](CC[C@@H](O)C[C@@H](O)CC(=O)O)[C@H]21`, the outcome was inactive. The same measure, in the same setting: then `Cc1nccn1-c1ccc(Sc2cccc(C3(C(N)=O)CCOCC3)c2)cc1`, with “inactive”; and `C=CN1CCCC1=O`, with “inactive”; and `FC(F)C(F)(F)COCC1CO1` (stereo unspecified), with “inactive”. Same read-out and setting: then `Nc1ccn([C@@H]2O[C@H](CO)[C@@H](O)[C@@H]2O)c(=O)n1`, with “inactive”; and `COc1cc2c(c(OC)c1OC)-c1ccc(OC)c(=O)cc1[C@@H](NC(C)=O)CC2`, with “inactive”; and `NNC(=O)c1ccncc1`, with “inactive”. Same read-out and setting: the entry for `OCCC(F)(F)C(F)(F)C(F)(F)C(F)(F)F` is “inactive”.

As for `O=S(=O)(O)c1ccc(N=Nc2c(O)ccc3cc(S(=O)(=O)O)ccc23)cc1`, the outcome was inactive. Still for that read-out and setting: the entry for `OCC(CO)(CO)CO` is “inactive”. Same read-out and setting: the entry for `CNC(C)=O` is “inactive”; for `CC(C)c1nnc2ccc(-c3ocnc3-c3cc(F)ccc3F)cn12` it is “inactive”; for `OC[C@H]1O[C@@](CO)(O[C@H]2O[C@H](CO)[C@@H](O)[C@H](O)[C@H]2O)[C@@H](O)[C@@H]1O` it is “inactive”. Still for that read-out and setting: the entry for `CCc1cccc(CC)c1N` is “inactive”; for `O=C(O)c1ccc2c(c1)nc(C(=O)NC1CCN(C3CC3)CC1)n2Cc1cc(-c2ccc(Cl)s2)on1` it is “inactive”. For the molecule `O=C(O)c1cccc(C[C@@H]2COc3ccc(OCc4nc5cc(F)ccc5s4)cc3[C@@H]2O)c1`, the outcome was inactive. `FC(F)(F)C(F)(F)C(F)(F)C(F)(F)C(F)(F)C(F)(F)I`: the AC50 was 30 µM (active) and the outcome was inactive.
